A selection: hits, their analogues and other compounds. The true share with any hit is near 1.2%.
pAkt inh = HTS Assay for Inhibitors of Akt Phophorylation: Primary Screen. 0.32% of 360,000 active. activity change, % for hits at 50 µM. Neuro2A IGF-stimulated pAkt S473 HTRF, 20 min; stronger effect = lower value; in the data active = activity change below about -80%; inconclusive = mostly about -51% to -80%
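Neuro2A cells in DMEM with 0.5% FBS, overnight at 37 deg C, given compound at single 50 µM final, then IGF (6 nM final) for 20 min at 37 deg C. Lysed; phospho-Akt Ser473 by HTRF after 24 h, 665/615 ratio.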
Six1-Eya2 inh = qHTS Assay for Inhibitors of the Six1/Eya2 Interaction. Homeobox protein SIX1 (Homo sapiens) + Protein phosphatase EYA2 (Homo sapiens), …. AlphaScreen GST-Six1/His-Eya2 binding, biochemical; stronger effect = lower value. activity change, % (test concentration not listed). 0.56% of 360,000 active
Target sequence (O00167 whole entry, looked up): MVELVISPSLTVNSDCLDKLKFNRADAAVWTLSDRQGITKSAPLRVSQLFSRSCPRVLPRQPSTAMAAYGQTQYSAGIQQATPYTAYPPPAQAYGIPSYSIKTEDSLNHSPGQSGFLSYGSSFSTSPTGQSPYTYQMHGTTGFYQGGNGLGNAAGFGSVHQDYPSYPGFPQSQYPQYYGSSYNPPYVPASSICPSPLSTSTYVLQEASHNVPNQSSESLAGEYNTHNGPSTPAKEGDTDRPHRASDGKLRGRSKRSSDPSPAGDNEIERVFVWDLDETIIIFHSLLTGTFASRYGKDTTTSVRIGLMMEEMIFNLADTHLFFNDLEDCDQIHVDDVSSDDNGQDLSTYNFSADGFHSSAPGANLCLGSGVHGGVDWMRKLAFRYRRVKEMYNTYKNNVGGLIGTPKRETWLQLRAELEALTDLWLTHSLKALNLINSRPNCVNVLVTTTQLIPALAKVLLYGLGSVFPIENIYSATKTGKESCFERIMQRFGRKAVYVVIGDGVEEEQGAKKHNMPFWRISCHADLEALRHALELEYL
Target sequence (Q15475 whole entry, looked up): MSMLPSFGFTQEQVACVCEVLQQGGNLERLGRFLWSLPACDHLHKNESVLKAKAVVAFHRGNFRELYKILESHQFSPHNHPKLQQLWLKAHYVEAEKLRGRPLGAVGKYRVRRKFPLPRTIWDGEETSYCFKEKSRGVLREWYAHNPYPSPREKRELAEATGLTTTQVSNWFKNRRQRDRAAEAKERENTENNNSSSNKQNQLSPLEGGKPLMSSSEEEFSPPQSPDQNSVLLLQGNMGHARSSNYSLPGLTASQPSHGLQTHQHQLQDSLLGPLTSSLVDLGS
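Six1/Eya2 binding was read as AlphaScreen signal after compounds were pinned into GST-Six1 plus His-tagged Eya2 (5X stock 250/500 nM) in pH 8.0 Tris/NaCl/TCEP buffer, beads added, then incubated 1 h, 37 C, dark.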
CtBP-E1A blk = qHTS Assay for Inhibitors of the CtBP/E1A Interaction. activity change, % (test concentration not listed). AID 651724, 2012. AlphaScreen GST-E1A/His-CtBP binding, 1536-well; stronger effect = lower value. 0.49% of 340,000 active. CtBP / adenovirus E1A interaction (AlphaScreen)
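Steps: dispense buffer (Tris pH 8.0, NaCl 300 mM, TCEP 1 mM, BSA, Tween 20); add 5X protein mix (GST-E1A, His-CtBP, 125 nM each); pin 23 nL compound; 2 h at 37 °C, dark; add 5X beads (50 ug/mL); 1 h; read.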
CCT chaperon mod = High-Throughput Screening for Modulators of Cytosolic Chaperonin Activity | AID 651819, 2012 | activity change, % (concentration not given with the values), hits read low | 0.3% of 360,000 active | purified chaperonin ATPase assay, HTRF ADP detection, 30 min; in the data active = activity change below about -30%
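Enzyme 40 or 20 nM (batch-dependent) in Tris pH 7.4/KCl/MgCl2/DTT; cpd 76 uM single point; ATP 10 uM; 30 min 37 °C; Transcreener ADP HTRF detection, 30 min RT; ratio 665/615.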
An asterisk follows results filed as active; i = inactive; ? = inconclusive; / = no result given. Cut-off read from the data, not from the text of the source, unless noted: active = activity change below about -65%; inconclusive = mostly about -30% to -63%; inactive = weaker than that. % is set by controls: 0 for no effect and ±100 for the full control effect.

SMILES | pAkt inh | Six1-Eya2 inh | CtBP-E1A blk | CCT chaperon mod
CC1(C#CC[N+]2(C)CCCCC2)CCC2C(O1)c1ccccc1OC2(C)C (stereo not given) | i | -1 | / | 4
COc1cccc(/C=N/Nc2nn3cnnc3c3ccccc23)c1 | i | -71* | -79* | 1
O=C(N1CCOCC1)C12OC3CC(CC(C3)O1)O2 | i | 8 | 8 | 1
N#Cc1cc[n+](CC(=O)c2ccc(NC(=O)c3ccccc3)cc2)cc1 | i | -21 | / | 1
COc1ccc(Nc2nc(N3CCCC3)c3ccccc3n2)cc1 | i | -28 | ? | -1
Cc1noc(C)c1COC(=O)C(c1ccccc1)c1ccccc1 | i | 20 | 30 | 1
COc1ccccc1CN1C(=O)C(C)ON=C1c1ccccc1F (stereo not given) | i | -1 | 7 | 0
CC(C)N(C(=O)N1CCN(c2ccnc3cc(Cl)ccc23)CC1)C(C)C | i | -3 | -3 | -4
CCOC(=O)CC(=O)c1cc(OC)c(OC)c(OC)c1 | -106%* | 2 | -4 | 1
Cc1ccc(S(=O)(=O)c2ccc(Cl)cc2)cc1S(=O)(=O)N(C)CC(=O)O | i | 12 | 4 | 1
Cc1nc(SCC(=O)Nc2ccccc2)c2oc3ccccc3c2n1 | -115%* | 1 | 14 | -8
Nc1nc(-c2ccccc2)ns1 | i | 7 | 0 | 0
COc1cccc(NC(=O)CN2CCN(c3ccccc3F)CC2)c1 | -110%* | -1 | 3 | 1
O=S(=O)(Nc1ccccn1)c1ccc(Cl)cc1 | i | 5 | 0 | 1
CCn1c(SCC(=O)NCc2ccc3c(c2)OCO3)nnc1-c1cccs1 | -96%* | 0 | -2 | -1
COc1ccccc1C(=O)NC(CCSC)C(=O)NNC(=O)c1ccncc1 (stereo not given) | i | -1 | 16 | -1
CCCNC(=O)C(Cc1ccccc1C)NC(=O)c1ccc(C#N)cc1 (stereo not given) | i | -2 | -4 | -38*
Cc1[nH]n2c(=O)c3c(nc2c1-c1ccccc1)CCCC3 | i | -13 | -8 | 0
Cc1cc(N(C)N)nc(NC(=O)NS(=O)(=O)c2ccccc2Cl)n1 | i | -74* | -94* | 3
O=c1[nH]c(-c2ccccn2)nc2ccccc12 | i | -91* | -89* | -2
CC(C)(C)c1ccc(C(=O)NC(=O)COC(=O)c2ccc(Br)o2)cc1 | i | 2 | 4 | -3
O=C(c1c(O)c2ccccc2oc1=O)C1CCC1 | i | 7 | 5 | -2
COc1ccc(CCNC(=O)c2cnc(C)cn2)cc1 | i | 10 | 9 | -1
COCCN(C(=O)C1=COCCO1)c1c(N)n(CC(C)C)c(=O)[nH]c1=O | i | -1 | -3 | 2
Brc1ccc2nc(-c3ccncc3)c(NC3CCCC3)n2c1 | i | -5 | -2 | -36*
SMILES | pAkt inh | Six1-Eya2 inh | CtBP-E1A blk | CCT chaperon mod
NC1=NN=C(N2N=C(c3ccco3)CC2(O)C(F)(F)F)n2ncnc2C1 (stereo not given) | i | -71* | 21 | -1
Cc1cccc(NC(=S)N/N=C/c2cccc(O)c2)c1C | i | -2 | -2 | -2
CC1(C)C(=O)N(OCc2ccccc2)C(C)(C)C(=O)N1OCc1ccccc1 | i | 3 | 9 | -32*
Cc1nc2cc(-c3ccccc3)sc2c(=O)n1N | i | 2 | 0 | -31*
Cc1ccccc1S(=O)(=O)Cc1ccc(C(=O)N2CCN(c3cccc(C)c3C)CC2)o1 | -111%* | -4 | -4 | -1
CCC(=O)NC(c1cccc([N+](=O)[O-])c1)c1c(OC(C)=O)ccc2ccccc12 (stereo not given) | i | -10 | -3 | -2
Oc1ccc(F)c2cccnc12 | i | -81* | 1 | 3
CC1(C)OC(=O)C(=CNC(Cc2c[nH]c3ccccc23)C(=O)O)C(=O)O1 (stereo not given) | i | 3 | 10 | 1
Cc1cc2c(=Cc3ccc(N(C)C)cc3)c3ccccc3n2[n+]1C | i | 0 | -66* | -45*
O=C(NCC1CCOCC1)c1ccc(-c2ccc(F)c(F)c2)c2ccoc12 | i | -5 | -2 | 1
O=C(c1ccc(S(=O)(=O)Nc2ccccc2)cc1)N1CCC1 | i | -7 | 1 | -3
O=c1c2ccccc2sc2ccc(Cl)cc12 | i | 11 | 21 | -26
COc1ccc(C(=O)N/N=C/c2sc3ccccc3c2O)cc1 | i | -74* | -65* | -1
O=C(CSc1ccc(Br)c2cccc(Cl)c12)Nc1ccc(S(=O)(=O)Nc2nccs2)cc1 | i | 4 | ? | -37*
c1ccc(-c2nnc(-c3ccccn3)nn2)nc1 | i | -79* | -91* | -1
O=C(Nc1ccc(O)cc1)N1CCOCC1 | i | -4 | / | -2
Cc1c(CC(=O)NCCCC(=O)O)c(=O)oc2cc3occ(-c4ccccc4)c3cc12 | i | ? | -28 | 0
O=C(C1=C(O)C(=O)N(CC2CCCO2)C1c1ccc(Cl)cc1Cl)c1ccco1 (stereo not given) | i | -4 | -3 | -3
Cc1ccccc1NC(=S)N(Cc1ccccn1)Cc1ccccc1Cl | i | -8 | -3 | -3
c1ccc(-c2cccc(-c3ccccn3)n2)nc1 | i | -91* | -101* | -4
CC(C)(C)c1nnc(N/N=C/c2ccccc2)n(N)c1=O | i | -1 | -7 | 0
Cc1ccc(C(=O)N/N=C/c2cccc(OC(=O)/C=C/c3ccco3)c2)cn1 | i | -10 | / | -4
O=c1cc[nH]c2c(Cl)cccc12 | i | 2 | / | 1
COc1ccccc1C(=O)NCc1ccncc1 | i | 4 | 4 | -3
Cc1ccccc1-c1cnc(C(O)c2cc(Cl)cc(Cl)c2)[nH]1 (stereo not given) | i | -12 | -9 | 1
SMILES | pAkt inh | Six1-Eya2 inh | CtBP-E1A blk | CCT chaperon mod
Cc1[nH]nc2c1C(=O)CC(C)(C)C2 | -110%* | 10 | 0 | -2
CC1(C)COC(/C=C/c2cccc([N+](=O)[O-])c2)=N1 | i | 10 | 24 | -39*
O=C(NC(=S)NNC(=O)c1cnccn1)c1ccc(Cl)cc1 | i | -92* | -95* | 1
Cc1nnc2sc(SCC(=O)Nc3cccc(Cl)c3)nn2c1=O | i | ? | -93* | -1
CCOC(=O)c1cc2c(C(F)(F)F)cc(-c3cccnc3)nc2o1 | -112%* | -12 | 8 | -32*
O=C(O)c1ccc(S(=O)(=O)/N=C2\C=C(Nc3ccccc3F)C(=O)c3ccccc32)cc1 | i | ? | -76* | -2

Source: PubChem BioAssay (National Center for Advancing Translational Sciences (NCATS))
